Bioassay records (PubChem)
aSyn UTR act – Activators working through SNCA 5'UTR binding (MLPCN); alpha-synuclein 5'UTR reporter, activators screen; activity score, % (tested at 7.5 µM), hits read low; 300,000 compounds, 7.1% hits; in the data active means activity score below about -60%
* hit, by the source's call. These entries were drawn from the full list.

SMILES | aSyn UTR act
Fc1ccccc1/C=N/n1cc(-c2ccccc2)[nH]c1=S | -84.9*
O=C(NCCCN1CCOCC1)c1cc(-c2cccs2)on1 | -152.0*
COc1ccc2c(c1)CC/C(=C/c1ccco1)C2=O | -160.4*
Cc1cc(=O)n2nc(-c3ccccc3)sc2n1 | -99.0*
CCOc1ccc(C(=O)CSCCC(=O)O)cc1 | 68.3
CCOC(=O)c1ccc(NC(=S)Nc2ccc(Br)cc2N)cc1 | -114.0*
CCOc1ccc(-c2ccc(/C=C3/C(=N)N4C=CSC4=NC3=O)o2)c([N+](=O)[O-])c1 | -72.0*
c1ccc(CCCc2nc(-c3ccccn3)no2)cc1 | -70.0*
CCCCOc1ncnc2c1[nH]c1ccc(C)cc12 | -93.4*
Cn1c(/C=C/c2ccc(Cl)cc2)c([N+](=O)[O-])c(=O)n(C)c1=O | -147.3*
CC(=O)c1cccc2c(O)c(C3=Nc4ccccc4C3=O)[nH]c12 | -122.2*
CCCNC(=O)c1cc(-c2ccc3c(c2)OCO3)on1 | -105.1*
COc1ccc(-c2nc(-c3cccc(C)c3)no2)cc1OC | -200.3*
O=C(c1ccc(CS(=O)Cc2ccccc2Cl)o1)N1CCN(C2CCCCC2)CC1 (stereo unspecified) | -73.8*
O=C(O)CCCn1c(O)c(C=C2N=c3ccccc3=N2)sc1=S | -88.9*
Cc1c(Cl)cccc1NC(=S)N=Nc1c(O)n(CN2CCOCC2)c2ccccc12 | 64.5
C/C(=N\NC(=O)C1COc2ccccc2O1)c1ccccn1 (stereo unspecified) | 98.2
S=C(Nc1ccc(Cl)cc1)Nc1ccc2cn[nH]c2c1 | -175.0*
CC(C)(C)SCCNC(=O)Nc1ccccc1 | -87.0*
N/C(=N\OC(=O)c1ccccc1F)c1cccc([N+](=O)[O-])c1 | -182.9*
Cc1ccc(-c2nc3c(=O)n(C)c4ccccc4c3o2)cc1 | -72.3*
CNc1oc(-c2cccc3ccccc23)nc1C#N | -104.8*
C/C(O)=C(\N=Nc1cc(C)ccc1O)C(N)=O | -65.5*
CCc1ccc(C(=O)Nc2cc3c(cc2Cl)OCCCO3)cc1 | -172.2*
COc1ccccc1C1CCN(c2ccc([N+](=O)[O-])c(OC)c2)CC1 | -75.1*
SMILES | aSyn UTR act
N=c1oc2ccccc2cc1-c1nc(-c2ccccc2)cs1 | -63.7*
Cc1csc(NC(=O)c2ccc(COc3ccccc3)o2)n1 | -136.3*
CCC(C)c1ccc(NC(=O)C2CC3CCC2C3)cc1 (stereo unspecified) | -99.3*
Cc1ccc(NC(=O)/C(Cl)=C/c2ccccc2)cc1C | -155.5*
Cc1ccc(-n2c(C)cc(C(=O)COc3cccnc3[N+](=O)[O-])c2C)cc1 | 64.1
Cc1ccc(C(=O)/C=C2/NC(=O)CS2)cc1 | -102.8*
Cc1ccc(/C=N/N=C/c2ccc(C)s2)s1 | -199.3*
O=C(CSc1nnc(-c2cccc(F)c2)o1)N1CCOCC1 | -75.4*
COc1cc(NS(=O)(=O)c2ccc(C)cc2)c2ncccc2c1 | 68.6
Cc1cccc(-c2nnc(NC(=O)c3cccs3)s2)c1 | -113.4*
CCS(=O)(=O)n1nc(-c2ccc(Cl)cc2)nc1SC | -69.6*
O=C(Nc1ccc2nn(-c3ccccc3)nc2c1)c1ccco1 | -255.4*
CCn1ncc(Br)c1C(=O)Nc1ccc(C(C)C)cc1 | -79.0*
COc1ccc(NC(=O)c2cccc(F)c2)cc1Cl | -205.6*
COc1cccc([C@@H]2Oc3ccc(OC)cc3C(=O)[C@H]2OC(=O)NCc2ccc3c(c2)OCO3)c1 | -136.9*
Clc1ccc(C2=Nc3cc(Cl)ccc3OC2)cc1 | -205.7*
CCN(CC)C(=O)c1ccc2nc3ccccc3nc2c1 | 50.2
O=C(NCCc1ccc(Cl)cc1)c1ccc2nccnc2c1 | -108.7*
CCOc1ccc(/C=N/Nc2ccccn2)cc1OC | -176.7*
O=C(NCCc1ccccc1)C1=COCCO1 | -129.0*
Cn1nnnc1SCC(=O)Nc1ccc2c(c1)OCCO2 | -85.7*
Cc1ccc(NC(=O)C2CCCN(C(=O)c3ccc(Cl)cc3)C2)cc1C (stereo unspecified) | -100.5*
COC(=O)C1=C(C)N(Cc2ccccc2)C(=NCc2cccc(C(F)(F)F)c2)N[C@H]1c1cccc(F)c1 | 56.6
Cc1ccc(NC(=O)c2cccs2)cc1[N+](=O)[O-] | -93.8*
Cc1cccc(N2Cc3ccc(Br)cc3C2)c1 | -124.7*
SMILES | aSyn UTR act
Brc1ccc2nc(CSc3ncn[nH]3)cn2c1 | -68.2*
O=C(Nc1ccc(NC(=O)C2CC2)nc1)c1cccc(F)c1 | -161.0*
O=[N+]([O-])c1ccccc1NCCNc1ncc(C(F)(F)F)cc1Cl | -77.0*
Cn1ccnc1SCC(=O)c1ccc2ccccc2c1 | -70.9*
CC1=C([N+](=O)[O-])C(c2ccccc2)C2=C(N1)c1ccccc1C2=O (stereo unspecified) | 113.3
Fc1cccc2sc(Nc3nnc(-c4ccccc4)o3)nc12 | -89.5*
CC(=O)c1sc(Nc2cccc(C)c2)nc1C | -164.9*
Cn1c(SCc2ccccc2F)nc2cccnc21 | -101.2*
S=C(Nc1ccccc1)N1CCCCCCC1 | -88.2*
Cc1cc(N2CCOCC2)nc2ccc(NC(=O)CCC(=O)N3CCCC(C)C3)cc12 (stereo unspecified) | -86.5*
N/C(=N\OC(=O)C1CCCCC1)c1cccc(Br)c1 | -170.4*
